Measurements published in publication PMC4336329 (PLoS ONE, 2015).
The whole screen tested about 310,000 compounds, of which about 14,000 (4.5%) showed an effect of 50% or more. The effect is printed as a negative number. What follows is part of a selection rich in strong results, with near analogues and random picks from the rest.

target: human ether-à-go-go-related gene (hERG) potassium channel (human, UniProt Q12809); experiment: primary screen, population patch clamp on CHO cells stably expressing hERG; higher = less effect of the substance
Sequence (Q12809 whole entry, looked up): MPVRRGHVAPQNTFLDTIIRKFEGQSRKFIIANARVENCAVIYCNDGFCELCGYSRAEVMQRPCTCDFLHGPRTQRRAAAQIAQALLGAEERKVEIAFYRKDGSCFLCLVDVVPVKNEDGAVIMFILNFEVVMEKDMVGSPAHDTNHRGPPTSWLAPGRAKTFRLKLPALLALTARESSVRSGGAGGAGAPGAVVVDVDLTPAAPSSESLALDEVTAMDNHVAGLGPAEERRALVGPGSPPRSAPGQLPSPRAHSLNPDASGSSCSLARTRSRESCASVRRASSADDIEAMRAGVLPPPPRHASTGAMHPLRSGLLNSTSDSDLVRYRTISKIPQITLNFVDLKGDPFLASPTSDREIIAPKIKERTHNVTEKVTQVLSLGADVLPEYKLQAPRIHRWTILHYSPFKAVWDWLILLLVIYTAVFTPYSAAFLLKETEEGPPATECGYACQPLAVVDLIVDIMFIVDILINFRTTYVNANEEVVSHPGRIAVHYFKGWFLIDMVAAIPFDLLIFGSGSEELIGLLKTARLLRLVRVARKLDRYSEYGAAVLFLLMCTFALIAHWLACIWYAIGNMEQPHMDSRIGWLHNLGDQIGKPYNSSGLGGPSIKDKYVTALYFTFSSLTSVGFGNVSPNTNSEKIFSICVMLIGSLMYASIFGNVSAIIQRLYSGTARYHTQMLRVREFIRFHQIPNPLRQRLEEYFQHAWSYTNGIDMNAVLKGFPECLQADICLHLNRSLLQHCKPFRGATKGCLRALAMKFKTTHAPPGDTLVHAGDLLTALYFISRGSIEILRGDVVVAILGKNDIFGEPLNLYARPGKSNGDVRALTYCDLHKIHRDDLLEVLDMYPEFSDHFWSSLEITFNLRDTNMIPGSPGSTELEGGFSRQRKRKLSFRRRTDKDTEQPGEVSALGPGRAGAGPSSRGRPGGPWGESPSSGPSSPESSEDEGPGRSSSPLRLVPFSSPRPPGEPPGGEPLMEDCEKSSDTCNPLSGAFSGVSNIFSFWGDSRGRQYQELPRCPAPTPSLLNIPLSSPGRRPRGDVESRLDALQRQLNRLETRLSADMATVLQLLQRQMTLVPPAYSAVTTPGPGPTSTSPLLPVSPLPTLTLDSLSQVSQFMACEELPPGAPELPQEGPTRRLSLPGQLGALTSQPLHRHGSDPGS
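Note: peak tail current of the secondary pulse compared with the same well before compound.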

Compound | hERG current change (%, negative = inhibition) at 10uM [%]
O=C(NCc1ccccn1)c1ccc(NS(=O)(=O)c2cccc(Cl)c2)cc1 | 7.73
CC(=O)N1CCC(N(C(=O)Nc2ccc(C)c(C)c2)C2CCCC2)CC1 | -31.2
Cc1cccc(NC(=O)CSc2nc(=O)n(CCCN3CCOCC3)c3c2CCCC3)c1 | -42.4
Cc1cc(C(=O)OCC(=O)Nc2cccc(S(=O)(=O)N3CCOCC3)c2)c(C)o1 | -19.6
COc1ccc(CCn2c(=S)[nH]c3ccc(N4CCOCC4)cc3c2=O)cc1OC | 10.2
O=C(O)c1ccc(SCc2cnc(Cl)s2)cc1 | -70
Cc1ccc(NC(=O)COc2ccccc2CNC(C)(C)CC(C)(C)C)cc1 | -22.7
C=CCn1cc(C(=O)NCCOC)c(=O)c2cc(S(=O)(=O)N(CC)CC)ccc21 | -13.9
COc1ccc(/C=N/N2CCN(c3ccncc3S(=O)(=O)N3CCCCC3)CC2)cc1 | 10.3
Cc1cc(OCCCN2CCN(Cc3ccccc3)CC2)ccc1[N+](=O)[O-].O=C(O)C(=O)O | -71.5
COc1cccc(NC(=O)C(Sc2nc3ccccc3c(=O)n2CC(C)C)c2ccccc2)c1 (stereo not drawn) | 11.8
Cc1cc(C)cc(NC(=O)C2CCN(c3nc(C)cc(C)n3)CC2)c1 | -3.58
COc1ccccc1CNc1cc(CSc2ccc(Cl)cc2)nc(C)n1 | -0.554
Cc1ccc(CNC(=O)C2CCCN2C(=O)Nc2ccccc2)cc1 (stereo not drawn) | -8.61
COc1cc(C(=O)NCc2ccc(S(N)(=O)=O)cc2)ccc1OCC(=O)Nc1cccc(C(F)(F)F)c1 | 15.5
CN(C)CCN(C(=O)c1ccco1)c1nc2cc3c(cc2s1)OCCO3.Cl | -32.8
Cc1cccc(Nc2nc(N)c([N+](=O)[O-])c(N3CCN(C)CC3)n2)c1 | -48
O=C(/C=C/c1ccco1)Nc1ccc(Oc2ccccc2)cc1 | -5.74
CS(=O)(=O)N1CCN(c2ccccc2NC(=O)c2ccc([N+](=O)[O-])o2)CC1 | -25.2
O=c1c2sccc2nc(SCc2ccc([N+](=O)[O-])cc2)n1Cc1ccccn1 | -61.6
O=C(NCC(c1ccco1)N1CCc2ccccc21)c1ccc([N+](=O)[O-])cc1 (stereo not drawn) | -18.3

Compound | hERG current change (%, negative = inhibition) at 10uM [%]
COc1ccc(NC(=O)NNC(=O)COc2ccc3cc(Br)ccc3c2)cc1OC | 5.68
CCc1ccc(NS(=O)(=O)c2c(C)noc2C)cc1 | -10.3
COc1ccc(/C=N/NC(=O)CCC(=O)Nc2ccc(Br)cc2)c(OC)c1 | 5.6
Cn1c(-c2ccc3c(c2)OCO3)cnc1NC(=O)CCC(=O)NCCc1ccccc1 | -6.98
COc1nc(NC2CCCCC2)nc(N2CCCCCC2)n1 | 4.84
Cc1oc2cc3oc(=O)c(CCC(=O)NCCCn4ccnc4)c(C)c3cc2c1C | -41.7
O=C(CCCc1ccccc1)N1CCN(c2ccc([N+](=O)[O-])cc2)CC1 | -64.7
CCOC(=O)C1(CCOc2ccccc2)CCN(Cc2cc(OC)cc(OC)c2)CC1 | -79.8
COc1ccc(NC(=O)CSc2nc(SC)ns2)c(OC)c1 | 2.53
NC(=O)Nc1ccc(Oc2c(F)c(F)c(F)c(F)c2F)cc1 | -11.5
CC12CCC(=O)N1C(C(=O)Nc1nc(-c3ccccc3Cl)cs1)CS2 (stereo not drawn) | -6.16
Cc1ccc(CC(=O)N2CCN(C)CC2)cc1 | 18.1
CCc1ccc(N2CCN(C(=O)c3ccc4c(c3)OCO4)CC2)cc1 | -50.3
CCCCN(C(=O)C1CCC1)c1c(N)n(CC(C)C)c(=O)[nH]c1=O | 1.74
COc1ccc(CNC(=O)CN(C(=O)c2csnn2)c2cccc3c2CCCC3)cc1 | -14.9
COc1ccccc1-c1nnc(SCC(=O)Nc2nc(-c3ccccc3)cs2)n1C | -71.8
CCCCN(C)S(=O)(=O)c1cc(Br)cc2c1N(C(=O)C1CC1)CC2 | -51.6
C/C(=N\Nc1ccc(Cl)cc1)c1c(O)cc(C)oc1=O | 15.3
CCOC(=O)c1ccc(Nc2cc(C)nc3ncnn23)cc1 | -15.1
CCOc1ccc(N2C(=O)CC(N3CCN(C4CCc5ccccc5C4)CC3)C2=O)cc1 (stereo not drawn) | -71.5
CCOC(=O)N1CCN(c2c(-c3ccccc3)c3cc(Cl)ccc3[nH]c2=O)CC1 | -11.4

Compound | hERG current change (%, negative = inhibition) at 10uM [%]
Cc1cc(C)cc(OCC(=O)OCC(=O)NCc2ccco2)c1 | 4.8
COc1cccc(CN(C)CC(=O)NCc2ccc(C)cc2)c1.O=C(O)C(=O)O | -49.3
CCOC(=O)C1(CCOc2ccccc2)CCN(Cc2cccc(OCCO)c2)CC1 | -83.4
O=C(C1=COCCO1)N1CCN(C(c2ccccc2)c2ccccc2)CC1 | -7.48
Br.N=c1n(CCN2CCCCC2)c2ccccc2n1CC(=O)c1cccc([N+](=O)[O-])c1 | -69
O=C(NCC(O)c1ccccc1)c1ccc(Cl)c(S(=O)(=O)N2CCCCC2)c1 (stereo not drawn) | 8.95
O=C(COc1ccc2ccc(=O)oc2c1)NC1CCCC1 | 13.4
CCC1CCCN1Cn1cnc2c([nH]c3ccc(C)cc32)c1=O (stereo not drawn) | -67.1
CCN(C)Cc1c(C(=O)N2CCc3ccccc3C2)nc2ccc(Cl)cn12 | -31.1
Nc1sc(-c2ccccc2)n[n+]1Cc1cccc2cccnc12.[Br-] | -66.7
O=C(NCC(c1ccco1)N1CCc2ccccc2C1)c1cccc([N+](=O)[O-])c1 (stereo not drawn) | -67.2
CCC1(CCCC(=O)c2ccc(F)cc2)C(=O)NC(=S)NC1=O | -3.66
Cc1cccc(CNc2ccc(C(CC(N)=O)NC(=O)c3cccc(Br)c3)cc2[N+](=O)[O-])c1 (stereo not drawn) | -19.8
CC(C)(C)CNC(CO)C12CC3CC(CC(C3)C1)C2.Cl (stereo not drawn) | -4.3
Cc1ccc(NCc2nnc(SCC(=O)N(Cc3ccccc3)C(C)(C)C)o2)c(C)c1 | -9.53
O=C(COC(=O)c1ccccc1F)Nc1cccnc1Cl | -2.16
O=C(COc1ccccc1)N1CCN(C2CCCC2)CC1.O=C(O)C(=O)O | -13.2
C=CCNC(=S)Nc1ccc(OC)c(S(=O)(=O)N2CCOCC2)c1 | -10.3
ClC1(Cl)CC1CSc1nnc(-c2ccncc2)o1 (stereo not drawn) | -16.3
N#Cc1ccc(C23CC4(C2)[C@H](CN(P(=O)(c2ccccc2)c2ccccc2)[C@@H]4c2ccccc2)C3c2ccc(Cl)nc2)cc1 (stereo partly drawn) | -8
Cc1ccc(S(=O)(=O)CC(=O)N2CCN(c3ccccc3F)CC2)cc1 | -16.8
